Measurements reported in ChEMBL document CHEMBL3988442, “University of Dundee, Small-Polar-MMV Screening Library” (2021).
In all, about 48,000 compounds went through this assay and about 13,000 (27%) showed an effect of 50% or more. This is one part of the list.

System: Wolbachia pipientis
Assay: Anti-Wolbachia Cell-Based Screen
Type: functional
Parameters: scale not given: in the data most compounds retested in dose-response had high values
Conditions: 5 µM

Row | Structure (SMILES) | Percent Effect [%]
1 | CCCn1nc(C2CCNCC2)n(Cc2ccccc2)c1=O | -22.36
2 | Cc1ccccc1SC1CCN(C(=O)[C@@H]2C[C@@H](N)CN2)CC1 | -21.68
3 | CS(=O)(=O)N1CCO[C@@H]2CN(C(=O)c3ccnnc3)C[C@@H]2C1 | 110.1
4 | COCCN1CC2(CCN(Cc3ccco3)CC2)c2ccccc21 | -16.07
5 | Cn1cncc1CN1CCC2(CCCN2c2ncccn2)CC1.O=C(O)C(F)(F)F | 7.027
6 | Cc1nc(CN(C)C(=O)C2CC(=O)N(c3cccc(O)c3)C2)cs1 (configuration not stated) | -3.806
7 | CN1CCC2(CCN(CC3CCOCC3)CC2)C1=O.O=C(O)C(F)(F)F | -1.769
8 | Cc1ccc(C(=O)NCC2COCCO2)c(=O)[nH]1 (configuration not stated) | 4.795
9 | OCC1COCCN(c2ncccc2C(F)(F)F)C1 (configuration not stated) | 17.46
10 | CC(C)Cc1cc(C(=O)NC(C)(C)CN2CCCCCC2)on1 | 2.202
11 | O=C(O)C(F)(F)F.OCCN1CCC(F)(F)C2(CCN(c3cnccn3)C2)C1 (configuration not stated) | 101.7
12 | c1ccc(C2CCCN2Cc2nnnn2C2CC2)cc1 (configuration not stated) | -9.931
13 | CCc1nc(CNC(=O)Nc2ccc(C(=O)NC)cc2C)cs1 | -1.988
14 | Cc1ccc(N2CCCN(C(=O)CC3CCCO3)CC2)nn1 (configuration not stated) | 4.405
15 | CN(C)C(=O)Cc1ccc(NC(=O)NC2CC2)cc1 | -3.674
16 | CN(C)c1ncccc1CNS(=O)(=O)c1ccccc1Cl | 109.5
17 | Cn1cccc1C(=O)N1CCC2(CCCN(CC3CCC3)C2=O)C1 (configuration not stated) | 0
18 | CCOc1ccnc(N2CCN(C(=O)c3cn[nH]c3CC)CC2)n1 | -0.2597
19 | COc1cccc(C(=O)N2CCN(Cc3nc(C(C)C)no3)CC2)c1 | 117.9
20 | CN(C)C(=O)CCCNc1ncc2c(n1)CCN2c1ccccc1 | -14.16
21 | Cn1cc(C(NCc2ccc(F)cc2)c2cccc(F)c2)cn1 (configuration not stated) | -2.157

Row | Structure (SMILES) | Percent Effect [%]
22 | COc1cccc(NC(=O)N(CCO)Cc2ccsc2)c1 | 1.126
23 | CC(C)NC(=O)N1CCC2(CC1)NC(=O)CC2c1ccncc1.O=C(O)C(F)(F)F (configuration not stated) | -5.587
24 | O=C(N[C@@H]1CN(Cc2cccc(F)c2)C[C@H]1O)c1cscn1 | 114.1
25 | CC(=O)Nc1ccc(OCc2noc(C(=O)N3CCCCC3)n2)cc1 | 122.5
26 | COc1ccc(CN2CCc3ncnc(OC(C)C)c3CC2)cc1.O=C(O)C(F)(F)F | -22.8
27 | CCc1nc(C)c(C(C)N(C)CCOC)s1 (configuration not stated) | -4.092
28 | CCS(=O)(=O)N1CCC2(CN(C(=O)c3cscn3)C2)C1 | 7.529
29 | NC(=O)c1ccc(NC(=O)CCN2CCCC(N3CCCC3)C2)cc1 (configuration not stated) | -7.492
30 | N#CCSCCCN1CCN(C(=O)c2ccccc2F)CC1 | 105.1
31 | O=C(O)C(c1ccc2c(c1)OCO2)N1CCC(O)(c2cccnc2)CC1 (configuration not stated) | -24.46
32 | Cc1cc(NCCNS(=O)(=O)c2cccc(Cl)c2)nc(C)n1 | 15.59
33 | CC1COCCN1C(=O)NCCCn1ccnc1 (configuration not stated) | -6.702
34 | O=C(C1CC1)N1Cc2[nH]nc(COCc3cccnc3)c2C1.O=C(O)C(F)(F)F.O=C(O)C(F)(F)F | 96.05
35 | Cc1cc(Cl)ccc1-n1ncc(C(=O)NCC2COC(C)(C)O2)c1N (configuration not stated) | 154.2
36 | CN1C(=O)C(c2ccccc2)CC12CCN(CCN1CCCC1=O)CC2 (configuration not stated) | -2.19
37 | Cc1cnn(CC2CCCCN2Cc2nnc(C3CC3)n2C)c1 (configuration not stated) | 0.7799
38 | O[C@H]1CCN(CCCOc2ccccc2F)C[C@@]12CCCO2 | 90.29
39 | CNC(=O)c1cccnc1NCc1ccc(-n2cccn2)cc1 | -16.78
40 | CCCS(=O)(=O)N1C[C@H]2C[C@H](C(=O)N(C)C)[C@@H](C1)O2 | 1.854
41 | Cc1nc2ccccc2n1Cc1cc(C(=O)N(C)C2CCOCC2)no1 | 169.5
42 | COc1ccc(NC(=O)CCC2CCCN(Cc3ncon3)C2)cc1Cl (configuration not stated) | 9.109

Row | Structure (SMILES) | Percent Effect [%]
43 | O=C(NCc1cc(F)ccc1F)Nc1ccn(CC(F)F)n1 | -16.02
44 | Cc1cc(C2CCCN2Cc2nc(-c3ccco3)no2)on1 (configuration not stated) | 9.843
45 | Cc1nc(-c2ccsc2)ccc1C(=O)N1CCn2c(C)nnc2C1 | -2.134
46 | CC(C)N(C)[C@@H]1CCN(c2ncccn2)[C@H]1Cc1ccncc1.O=C(O)C(F)(F)F.O=C(O)C(F)(F)F | -5.254
47 | CC(=O)N(Cc1ccsc1)c1ccccc1 | -9.96
48 | O=C(Nc1nccs1)NC1CCOc2ccccc21 (configuration not stated) | 5.946
49 | Cc1csc(N2CCN(C(=O)CCn3cncn3)CC2)n1 | 2.857
50 | Cc1nn2c(N3CCS(=O)(=O)CC3)cc(-c3ccccc3)nc2c1C | -7.306
51 | Cc1ccccc1CCCN(Cc1ccccn1)S(C)(=O)=O | 19.14
52 | NC(=O)Cn1ccnc1C1CCCN(Cc2ccccc2OC(F)F)C1 (configuration not stated) | -1.119
53 | CC(=O)N1CCC(Nc2cc(F)ccc2OCC2CCCO2)CC1 (configuration not stated) | 103.1
54 | Cc1cc(CN(C)Cc2cnc3c(c2)c(C)nn3C)no1 | -2.389
55 | COCCN1CCc2cc(C(=O)O)c(NCC3CC3)nc2CC1.O=C(O)C(F)(F)F.O=C(O)C(F)(F)F | 96.69
56 | CO[C@H]1CCN(Cc2cnn(C)c2)[C@@H]2CN(Cc3cccnc3)C[C@H]12.O=C(O)C(F)(F)F.O=C(O)C(F)(F)F.O=C(O)C(F)(F)F | 4.089
57 | CCc1cnc(N2CCC(=O)N(CC3CC3)C(C(C)C)C2)nc1 (configuration not stated) | -22.71
58 | Cc1ccccc1SC1CCN(C(=O)CCCS(N)(=O)=O)CC1 | 85.51
59 | CNC(=O)C(C)(C)N1CCC[C@H]1C(=O)NCC1CC1 | 11.03
60 | CCOc1ccc(CN2C(=O)CC(C)(C(C)C)C2=O)nc1 (configuration not stated) | -23.31
61 | CN(C)C(=O)N1CCN(Cc2nnc(C(C)(C)C)o2)CC1 | 5.287
62 | Cl.O=C(NCCn1nc(C2CCNC2)c2cccnc21)C1CC1 (configuration not stated) | 104.4
